Assay results: paper PMC11006913

Assays:
Assay in all cases: PBM; 200 nM protein, PBS
Details in all cases: dsDNA, one strand shown
HESX1 [1] = molecular target: HESX1 (Homo sapiens, UniProt Q9UBX0 95-180, R165K)
HESX1 [2] = molecular target: HESX1 (Homo sapiens, UniProt Q9UBX0 95-180)
HESX1 [3] = molecular target: HESX1 (Homo sapiens, UniProt Q9UBX0 95-180, R109Q)
HESX1 [4] = molecular target: HESX1 (Homo sapiens, UniProt Q9UBX0 95-180, P111T)
HESX1 [5] = molecular target: HESX1 (Homo sapiens, UniProt Q9UBX0 95-180, F115L)
HESX1 (Homo sapiens, UniProt Q9UBX0 95-180, F115L), sequence (Q9UBX0 95-180 F115L): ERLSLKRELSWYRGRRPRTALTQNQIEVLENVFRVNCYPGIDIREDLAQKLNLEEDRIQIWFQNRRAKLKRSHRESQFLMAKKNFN

PROP1 [6] = molecular target: PROP1 (Homo sapiens, UniProt O75360 56-141)
PROP1 (Homo sapiens, UniProt O75360 56-141), sequence (O75360 56-141): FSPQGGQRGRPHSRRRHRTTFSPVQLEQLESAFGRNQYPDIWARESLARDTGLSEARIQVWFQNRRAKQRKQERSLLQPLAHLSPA

PROP1 [7] = molecular target: PROP1 (Homo sapiens, UniProt O75360 56-141, R99H)
PROP1 (Homo sapiens, UniProt O75360 56-141, R99H), sequence (O75360 56-141 R99H): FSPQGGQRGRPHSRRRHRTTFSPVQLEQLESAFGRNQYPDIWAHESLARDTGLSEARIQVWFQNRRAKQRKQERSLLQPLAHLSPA

PROP1 [8] = molecular target: PROP1 (Homo sapiens, UniProt O75360 56-141, F88S)
PROP1 (Homo sapiens, UniProt O75360 56-141, F88S), sequence (O75360 56-141 F88S): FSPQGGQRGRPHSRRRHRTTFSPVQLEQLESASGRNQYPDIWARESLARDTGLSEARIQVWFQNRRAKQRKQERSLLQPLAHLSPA

HESX1 (Homo sapiens, UniProt Q9UBX0 95-180, R165K), sequence (Q9UBX0 95-180 R165K): as the sequence (Q9UBX0 95-180 F115L) above, with L21F, R71K counted along it
HESX1 (Homo sapiens, UniProt Q9UBX0 95-180), sequence (Q9UBX0 95-180): as the sequence (Q9UBX0 95-180 F115L) above, with L21F counted along it
HESX1 (Homo sapiens, UniProt Q9UBX0 95-180, P111T), sequence (Q9UBX0 95-180 P111T): as the sequence (Q9UBX0 95-180 F115L) above, with P17T, L21F counted along it
HESX1 (Homo sapiens, UniProt Q9UBX0 95-180, R109Q), sequence (Q9UBX0 95-180 R109Q): as the sequence (Q9UBX0 95-180 F115L) above, with R15Q, L21F counted along it

AACTCATA
binding signal (HESX1 [1]): 7.51 upbm affinity estimate (log intensity, higher = more binding, comparable within an allelic series) | binding signal (HESX1 [2]): 7.49 upbm affinity estimate (log intensity, higher = more binding, comparable within an allelic series) | binding signal (HESX1 [3]): 7.12 upbm affinity estimate (log intensity, higher = more binding, comparable within an allelic series) | binding signal (HESX1 [4]): 7.23 upbm affinity estimate (log intensity, higher = more binding, comparable within an allelic series)

CCGGTCAG
binding signal (HESX1 [1]): 6.41 upbm affinity estimate (log intensity, higher = more binding, comparable within an allelic series) | binding signal (HESX1 [2]): 6.5 upbm affinity estimate (log intensity, higher = more binding, comparable within an allelic series) | binding signal (HESX1 [3]): 6.57 upbm affinity estimate (log intensity, higher = more binding, comparable within an allelic series) | binding signal (HESX1 [4]): 6.6 upbm affinity estimate (log intensity, higher = more binding, comparable within an allelic series) | binding signal (HESX1 [5]): 6.53 upbm affinity estimate (log intensity, higher = more binding, comparable within an allelic series)

GCAGCGCA
binding signal (HESX1 [1]): 6.45 upbm affinity estimate (log intensity, higher = more binding, comparable within an allelic series) | binding signal (HESX1 [2]): 6.27 upbm affinity estimate (log intensity, higher = more binding, comparable within an allelic series) | binding signal (PROP1 [6]): 6.75 upbm affinity estimate (log intensity, higher = more binding, comparable within an allelic series) | binding signal (HESX1 [3]): 6.54 upbm affinity estimate (log intensity, higher = more binding, comparable within an allelic series) | binding signal (PROP1 [7]): 6.76 upbm affinity estimate (log intensity, higher = more binding, comparable within an allelic series) | binding signal (HESX1 [4]): 6.47 upbm affinity estimate (log intensity, higher = more binding, comparable within an allelic series) | binding signal (PROP1 [8]): 6.81 upbm affinity estimate (log intensity, higher = more binding, comparable within an allelic series) | binding signal (HESX1 [5]): 6.53 upbm affinity estimate (log intensity, higher = more binding, comparable within an allelic series)

AGCCTCGC
binding signal (HESX1 [1]): 6.43 upbm affinity estimate (log intensity, higher = more binding, comparable within an allelic series) | binding signal (HESX1 [2]): 6.5 upbm affinity estimate (log intensity, higher = more binding, comparable within an allelic series) | binding signal (HESX1 [3]): 6.45 upbm affinity estimate (log intensity, higher = more binding, comparable within an allelic series) | binding signal (HESX1 [4]): 6.49 upbm affinity estimate (log intensity, higher = more binding, comparable within an allelic series) | binding signal (HESX1 [5]): 6.46 upbm affinity estimate (log intensity, higher = more binding, comparable within an allelic series)

CTGCCAGC
binding signal (HESX1 [1]): 6.31 upbm affinity estimate (log intensity, higher = more binding, comparable within an allelic series) | binding signal (HESX1 [2]): 6.34 upbm affinity estimate (log intensity, higher = more binding, comparable within an allelic series) | binding signal (HESX1 [3]): 6.43 upbm affinity estimate (log intensity, higher = more binding, comparable within an allelic series) | binding signal (HESX1 [4]): 6.51 upbm affinity estimate (log intensity, higher = more binding, comparable within an allelic series) | binding signal (HESX1 [5]): 6.4 upbm affinity estimate (log intensity, higher = more binding, comparable within an allelic series)

CGGCACGC
binding signal (HESX1 [1]): 6.6 upbm affinity estimate (log intensity, higher = more binding, comparable within an allelic series) | binding signal (HESX1 [2]): 6.41 upbm affinity estimate (log intensity, higher = more binding, comparable within an allelic series) | binding signal (HESX1 [3]): 6.57 upbm affinity estimate (log intensity, higher = more binding, comparable within an allelic series) | binding signal (HESX1 [4]): 6.5 upbm affinity estimate (log intensity, higher = more binding, comparable within an allelic series) | binding signal (HESX1 [5]): 6.53 upbm affinity estimate (log intensity, higher = more binding, comparable within an allelic series)

AGACGCTC
binding signal (HESX1 [1]): 6.35 upbm affinity estimate (log intensity, higher = more binding, comparable within an allelic series) | binding signal (HESX1 [2]): 6.34 upbm affinity estimate (log intensity, higher = more binding, comparable within an allelic series) | binding signal (HESX1 [3]): 6.5 upbm affinity estimate (log intensity, higher = more binding, comparable within an allelic series) | binding signal (HESX1 [4]): 6.36 upbm affinity estimate (log intensity, higher = more binding, comparable within an allelic series) | binding signal (HESX1 [5]): 6.54 upbm affinity estimate (log intensity, higher = more binding, comparable within an allelic series)

ACAGCGCG
binding signal (HESX1 [1]): 6.46 upbm affinity estimate (log intensity, higher = more binding, comparable within an allelic series) | binding signal (HESX1 [2]): 6.41 upbm affinity estimate (log intensity, higher = more binding, comparable within an allelic series) | binding signal (HESX1 [3]): 6.49 upbm affinity estimate (log intensity, higher = more binding, comparable within an allelic series) | binding signal (HESX1 [4]): 6.48 upbm affinity estimate (log intensity, higher = more binding, comparable within an allelic series) | binding signal (HESX1 [5]): 6.44 upbm affinity estimate (log intensity, higher = more binding, comparable within an allelic series)

CCGGCCGA
binding signal (HESX1 [1]): 6.49 upbm affinity estimate (log intensity, higher = more binding, comparable within an allelic series) | binding signal (HESX1 [2]): 6.45 upbm affinity estimate (log intensity, higher = more binding, comparable within an allelic series) | binding signal (PROP1 [6]): 6.73 upbm affinity estimate (log intensity, higher = more binding, comparable within an allelic series) | binding signal (HESX1 [3]): 6.51 upbm affinity estimate (log intensity, higher = more binding, comparable within an allelic series) | binding signal (PROP1 [7]): 6.72 upbm affinity estimate (log intensity, higher = more binding, comparable within an allelic series) | binding signal (HESX1 [4]): 6.49 upbm affinity estimate (log intensity, higher = more binding, comparable within an allelic series) | binding signal (PROP1 [8]): 6.59 upbm affinity estimate (log intensity, higher = more binding, comparable within an allelic series) | binding signal (HESX1 [5]): 6.54 upbm affinity estimate (log intensity, higher = more binding, comparable within an allelic series)
